For 10 molecules, growth results are on record in PubChem BioAssay (NCI).

Among the test systems are RPMI-8226 leukemia; OVCAR-8 ovarian; OVCAR-5 ovarian; SK-OV-3 ovarian; IGROV1 ovarian; OVCAR-3 ovarian; HS 578T breast; NCI/ADR-RES ovarian; T-47D breast; BT-549 breast; MDA-MB-435 melanoma; SW-620 colon; MCF7 breast; HCT-116 colon; KM12 colon; OVCAR-4 ovarian; HCC-2998 colon.
Experiment in all cases: NCI-60 one-dose screen, 48 h (100 = growth as untreated, 0 = no growth, -100 = all killed)
Common to all, as to conditions: 10 µM unless noted

Compounds without any hit were thinned out: in the full panel of roughly 83,000, 20% have a hit.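 Cells were grown in 96-well plates and exposed to the test compound at a single concentration for 48 hours; results are reported as percent growth, with values below 10 considered active.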 A number with no mark means an inactive call. Active and inactive are the calls of the source.

Turning to `CCOC(=O)CC(=O)c1c(C)cc(C)cc1C`, the growth is 90.3% in the assay with RPMI-8226 leukemia; 102% with OVCAR-8 ovarian; 84.1% with OVCAR-5 ovarian; 105% with SK-OV-3 ovarian; 108% with IGROV1 ovarian; 117% in the assay on OVCAR-3 ovarian. The growth is 91.7% in the assay on HS 578T breast; 102% with NCI/ADR-RES ovarian; 121% in the assay with T-47D breast; 93.5% in the assay on BT-549 breast; 98.6% with MDA-MB-435 melanoma; 103% in the assay with SW-620 colon. In addition, the growth is 97.5% with MCF7 breast, 91.2% in the assay with HCT-116 colon and 95.5% in the assay with KM12 colon.

With `COc1cc(-c2c3sc(=O)[nH]c3nc3c2c(=O)[nH]n3C(C)C)cc2c1OCO2`, the growth with RPMI-8226 leukemia is 124%; in the assay on OVCAR-8 ovarian, 108%; with OVCAR-5 ovarian, 96.6%; in the assay on SK-OV-3 ovarian it was 114%; in the assay on IGROV1 ovarian, 101%; in the assay on OVCAR-3 ovarian it was 114%. In addition, the growth with HS 578T breast is 105%; in the assay with NCI/ADR-RES ovarian it was 102%; in the assay with T-47D breast, 105%; with BT-549 breast, 105%; in the assay with MDA-MB-435 melanoma, 104%; in the assay on SW-620 colon, 104%. Besides, the results for the growth with MCF7 breast, with HCT-116 colon and in the assay with KM12 colon were 91.7%, 106% and 101%, respectively.

On to `O=C(NC(Cc1ccccc1)C(=O)CCl)OCc1ccccc1` (stereo not given), for which the growth in the assay on RPMI-8226 leukemia was 9.51% (active); with OVCAR-5 ovarian it was 92.3%; in the assay with OVCAR-4 ovarian, 62.7%; in the assay with SK-OV-3 ovarian, 87.8%; with IGROV1 ovarian, 87.7%; in the assay with OVCAR-3 ovarian, 76%. Besides, the growth is 99.5% in the assay on HS 578T breast; 70.7% in the assay with T-47D breast; 41.4% with BT-549 breast; 16.1% in the assay on MDA-MB-435 melanoma; 48.4% in the assay with SW-620 colon; 29% in the assay on MCF7 breast. The growth was 45.9% with HCT-116 colon, 97.1% in the assay on HCC-2998 colon and 89.1% in the assay on KM12 colon.

Turning to `O=C1C(Cl)=C(Cl)C(=O)c2c1nc1n2CCCC1`, the growth in the assay with RPMI-8226 leukemia was 99.3%; in the assay on OVCAR-8 ovarian, 100%; with OVCAR-5 ovarian, 116%; with OVCAR-4 ovarian, 117%; in the assay on SK-OV-3 ovarian, 90.8%; with IGROV1 ovarian it was 104%. In addition, the growth in the assay on OVCAR-3 ovarian is 82.5%; in the assay on HS 578T breast, 105%; in the assay on T-47D breast, 48.3%; in the assay with BT-549 breast, 95.5%; in the assay on MDA-MB-435 melanoma, 115%; in the assay with SW-620 colon it was 81.6%. The growth with MCF7 breast was 70%; in the assay with HCT-116 colon, 84.1%; with KM12 colon, 80.5%.

On to `C[C@@H]1CC[C@@H]2[C@@H]1[C@H](OC(=O)/C=C/c1ccccc1)[C@]1(C3CCCCC3)C[C@@H](OC(=O)CO)[C@@]2(C)O1`, for which the growth was 44.9% in the assay with RPMI-8226 leukemia; 45.2% in the assay with OVCAR-8 ovarian; 96% in the assay with OVCAR-5 ovarian; 81.4% with SK-OV-3 ovarian; 81.3% in the assay with IGROV1 ovarian; 75.1% in the assay on OVCAR-3 ovarian. For the same molecule, the growth was -22.4% (active) in the assay on HS 578T breast; 51.1% in the assay with NCI/ADR-RES ovarian; 42.8% in the assay with T-47D breast; 0.688% (active) in the assay on BT-549 breast; 87.9% with MDA-MB-435 melanoma; 77.6% with SW-620 colon. The growth in the assay with MCF7 breast is 38.3%; in the assay with HCT-116 colon it was 52%; in the assay on HCC-2998 colon, 78%; with KM12 colon, 69.1%.

Turning to `CC1=N/C(=C\c2cccc(Br)c2)C(=O)O1`, the growth in the assay with OVCAR-8 ovarian is 105%; with OVCAR-5 ovarian, 106%; in the assay with OVCAR-4 ovarian, 110%; in the assay with SK-OV-3 ovarian, 102%; in the assay with IGROV1 ovarian, 106%; in the assay with OVCAR-3 ovarian, 103%. Also, the growth with HS 578T breast is 107%; in the assay on NCI/ADR-RES ovarian, 107%; in the assay on T-47D breast it was 97.3%; in the assay with BT-549 breast it was 109%; with MDA-MB-435 melanoma, 107%; in the assay on SW-620 colon, 104%. Also, the growth in the assay with MCF7 breast was 102%; with HCT-116 colon it was 103%; with HCC-2998 colon, 111%; in the assay on KM12 colon, 106%.

In the case of `O=C(Cn1cc(CN2C(=O)c3ccccc3S2(=O)=O)nn1)Nc1ccc([N+](=O)[O-])cc1Cl`, the growth in the assay on OVCAR-8 ovarian was 95.3%; in the assay with OVCAR-5 ovarian it was 113%; with OVCAR-4 ovarian, 115%; in the assay on SK-OV-3 ovarian it was 73.5%; in the assay on IGROV1 ovarian, 103%; in the assay with OVCAR-3 ovarian, 105%. Besides, the growth in the assay with HS 578T breast was 92.9%; in the assay with NCI/ADR-RES ovarian, 89.3%; in the assay with T-47D breast, 76.9%; with BT-549 breast, 103%; in the assay with SW-620 colon, 98.1%; in the assay on MCF7 breast it was 83%. The results for the growth in the assay on HCT-116 colon, in the assay with HCC-2998 colon and with KM12 colon were 103%, 98.4% and 93.8%, respectively.

For `Cc1csc2ccc(Cl)cc12`, the growth in the assay with RPMI-8226 leukemia is 109%; with OVCAR-5 ovarian, 102%; in the assay on OVCAR-4 ovarian, 98.1%; with SK-OV-3 ovarian it was 96.5%; with IGROV1 ovarian, 104%; in the assay with OVCAR-3 ovarian, 111%. Also, the growth is 104% with HS 578T breast; 103% in the assay on NCI/ADR-RES ovarian; 104% with T-47D breast; 104% with BT-549 breast; 103% with MDA-MB-435 melanoma; 102% with SW-620 colon. Besides, the growth in the assay on MCF7 breast is 98.3%; in the assay with HCT-116 colon it was 106%; with HCC-2998 colon, 109%; in the assay with KM12 colon, 111%.

`O=C(/C=C\c1ccc2ccccc2n1)c1cc(Cl)ccc1O`: the growth in the assay with OVCAR-8 ovarian is 63.6%; with OVCAR-5 ovarian it was 81.3%; in the assay with OVCAR-4 ovarian it was 73.6%; with SK-OV-3 ovarian, 111%; in the assay on IGROV1 ovarian, 86.1%; in the assay with OVCAR-3 ovarian it was 43.5%. The growth in the assay with HS 578T breast was 95.1%; in the assay with NCI/ADR-RES ovarian, 60.4%; with T-47D breast, 28.3%; in the assay with BT-549 breast it was 71.5%; in the assay with MDA-MB-435 melanoma, 51.8%; in the assay on SW-620 colon, 29%. For the same molecule, the growth in the assay with MCF7 breast is 27.9%; with HCT-116 colon, 48.6%; with HCC-2998 colon, 84.4%; in the assay on KM12 colon, 74.2%.

For `COc1ccc(-c2c3c(nc4n[nH]c(-c5ccc(Cl)cc5)c24)-c2ccccc2C(=O)C3=O)cc1`, the growth in the assay with RPMI-8226 leukemia was -11.4% (active); in the assay on OVCAR-8 ovarian it was 3.87% (active); in the assay with OVCAR-5 ovarian, 51.5%; in the assay with OVCAR-4 ovarian, 23%; in the assay with SK-OV-3 ovarian, 42.5%; in the assay with OVCAR-3 ovarian, -17.2% (active). Moreover, the growth with HS 578T breast was 7.1% (active); in the assay with NCI/ADR-RES ovarian it was -3.63% (active); with T-47D breast, 17%; in the assay on BT-549 breast it was 20.5%; with MDA-MB-435 melanoma it was -86.2% (active); in the assay on SW-620 colon, -66.1% (active). Further, the growth was 1.77% (active) with MCF7 breast, -44.5% (active) in the assay with HCT-116 colon, -25.5% (active) in the assay with HCC-2998 colon and -20.6% (active) with KM12 colon.
